Screening results as filed in PubChem.
The list is not random: actives were taken first. Their share in the collection is about 14%.
CHX counter: affects cycloheximide protein synthesis inhibition readout, counter-screen. cell reporter, cycloheximide protein synthesis inhibition counterscreen. max response, %. 300,000 tested, 12% active; in the data active means max response mostly above about 13%, no sharp cut-off; inactive means mostly below about 14%; further: read at 38.3 µM for the half of the compounds with a filed dose
Shiga toxin inh: Shiga toxin inhibition | inhibition, % at 38.7 µM | Vero cells, Shiga toxin protein synthesis inhibition reporter | AID 2315 | 290,000 tested, 9.2% active; in the data active means inhibition mostly above about 28%, no sharp cut-off; inactive means mostly below about 43%
LmPK inhibitor: LmPK (Leishmania mexicana) enzyme inhibition; Q27686; purified LmPK, Kinase-Glo ATP luminescence, 1 h; Potency, µM (titrated, usually from 57.5 µM), hits mostly inhibitors; 290,000 tested, 0.37% active; AID 1721
Target sequence (Q27686 whole entry, looked up): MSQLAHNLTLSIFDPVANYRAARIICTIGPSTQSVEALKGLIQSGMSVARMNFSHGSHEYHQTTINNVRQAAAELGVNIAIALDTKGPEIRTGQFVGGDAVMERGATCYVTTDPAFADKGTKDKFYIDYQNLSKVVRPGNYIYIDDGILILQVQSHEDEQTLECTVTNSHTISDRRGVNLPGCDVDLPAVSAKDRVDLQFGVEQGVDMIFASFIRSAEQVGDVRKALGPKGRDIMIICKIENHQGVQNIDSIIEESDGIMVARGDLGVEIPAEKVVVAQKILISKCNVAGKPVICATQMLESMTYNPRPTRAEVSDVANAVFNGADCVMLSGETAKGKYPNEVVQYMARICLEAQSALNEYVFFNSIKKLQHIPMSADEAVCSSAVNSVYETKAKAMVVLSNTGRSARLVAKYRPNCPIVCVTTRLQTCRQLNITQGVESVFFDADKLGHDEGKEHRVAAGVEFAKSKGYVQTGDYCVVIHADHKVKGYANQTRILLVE
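qHTS format; LmPK 0.1 nM; substrates PEP 0.5 mM and ADP 0.1 mM. One-hour room-temperature incubation, then coupled luciferase luminescence; 0.5 nM enzyme wells mark activation.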
NS1 function inh: blocks influenza NS1 protein function; 270,000 tested, 0.4% active; Potency, µM (titrated, usually from 46.1 µM); calls by dose curve; further: actives are rising curves; nearly all actives have a fitted effect of over 50% in size
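In this qHTS, NS1 from influenza A is expressed in budding yeast, where it slows growth. Cells are switched from glucose to 2% galactose medium (pH 6.0, -URA), treated with compound, and growth recovery is read at OD600.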
Giardia FBPA inh: Giardia lamblia aldolase inhibition; purified Giardia FBPA; 290,000 tested, 0.71% active; AID 2451; Potency, µM (titrated, usually from 59.6 µM), actives largely listed as inhibitors; A8B2U2; further: nearly all actives have a fitted effect of over 55% in size
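40 nM FBPA preincubated 10 min at RT with compound (up to 57.5 uM final), then substrate plus GAPDH/TPI/NAD/arsenate coupling and diaphorase/resazurin added. Fluorescence read after 20 min at RT, 525/598 nm.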
A number is an active result; n = inactive; u = inconclusive; x = not tested or not shown; ! = not active in a repeat; [ ] = another dose, or the depositor's remark. Unless noted, the call rests on the fitted dose curve; in most records, active means well fitted curve in the direction sought with a large enough effect; inconclusive means small, poorly fitted or top-dose-only effect, or another doubt; inactive means no such curve, though single readings can be large; an effect the other way counts as inactive or inconclusive.

SMILES	CHX counter	Shiga toxin inh	LmPK inhibitor	NS1 function inh	Giardia FBPA inh
N#C/C(=N\Nc1cccc(F)c1)C(=N)N1CCCCCC1	26	41	n	x	n
CCN(CC)c1ccc(NC(=O)c2ccc3c(c2)OCO3)cc1	55	58	n	n	n
Cc1ccccc1CSc1nnc(-c2ccco2)n1Cc1ccco1	n	n	n	n	n
O=C(O)c1ccc(NC(=S)N2CCCCC2)cc1	n	n	n	n	n
CCOc1cc(-c2nc(-c3ccc(OC)cc3)no2)cc(OCC)c1OCC	n	n	n	n	n
Cc1ccc(OCc2cc(C(=O)N(C)CCc3ccccn3)no2)cn1	n	n	n	n	x
CCCC(=O)Nc1ccc2nc(SCC(=O)Nc3ccc(N4CCOCC4)c(Cl)c3)sc2c1	52	150	n	n	n
O=C(Cc1ccc(Cl)cc1Cl)NC1CCCCCC1	n	n	n	n	n
O=C(NCCc1cn2ccsc2n1)C1CCCCC1	n	n	n	n	n
O=c1c(-c2ccc(Br)cc2)[n+]([O-])c2ccccc2n1OCc1ccccc1	n	n	n	n	n
O=C(Nc1ccc(F)cc1F)c1noc2c1CCC2	34.9	58.8	u	n	n
CCOC(=O)Nc1ccc2c(c1)OCO2	45	n	n	n	n
COc1ccc2cc(C(=O)N3CCC(Cc4ccccc4)CC3)[nH]c2c1	n	n	n	n	n
Cc1ccc(/C=C/C(=O)N2CCC(Cc3ccccc3)CC2)cc1	n	n	n	n	n
CCOC(=O)CNC(=O)O[C@H]1C(=O)c2ccc(OC)cc2O[C@@H]1c1ccc2c(c1)OCO2	x	x	x	x	n
C/C(=N\NC(=O)c1c(C)nc2ccccn12)c1ccco1	32.1	42.2	n	x	n
CCOC(=O)Cc1csc(NC(=O)c2ccoc2C)n1	29	84	14µM	n	n
O=C(Nc1ccc(Cl)cc1)C1CCCN(c2cnccn2)C1 (centres undefined)	24	n	n	n	x
O=C1CS/C(=N\N=C\c2ccccc2Cl)N1CC1CC1	n	n	n	n	n
CC(C)(C)NC(=S)NCc1ccco1	n	n	n	n	u
N#CC1=C(N)Oc2c(ccc3ccccc23)C1c1cccs1 (centres undefined)	23.2	47.7	n	n	u
Cc1ccc2c(c1)CCCN2C(=O)Nc1ccc2c(c1)OCO2	46.1	29.7	n	n	u
O=C(Cc1ccc([N+](=O)[O-])cc1)Nc1ccc2c(c1)OCO2	n	n	n	x	n
CCCCc1nc2c(c3c1C[C@H](C)OC3)CN(C(=O)C1CC1)CC2	x	x	n[11.5 µM]	x	n[12.9 µM]
CC(C)c1onc(C(=O)NCc2ccc(F)cc2)c1[N+](=O)[O-]	n	n	n	n	n
SMILES	CHX counter	Shiga toxin inh	LmPK inhibitor	NS1 function inh	Giardia FBPA inh
Cc1cc(C)n2nc(CC(=O)NNC(=O)c3ccccc3Cl)nc2n1	n	n	n	n	n
O=C1CCC(/C=C/c2ccccc2)=NN1Cc1ccc(F)cc1	n	n	n	x	n
Cc1cn([C@H]2C=C[C@@H](CO)O2)c(=O)[nH]c1=O	52!	162!	n	n	n
COc1ccc(NC(=O)n2ncc3c(C)cccc32)cc1	59	128	n	n	n
Cn1c(=O)n(CCc2ccccc2)c2ccccc21	18	x	n	n	n
COc1ccc(NC2CCCN(C(=O)c3cc4ncccn4n3)C2)cc1 (centres undefined)	24.7	36.5	n	n	x
CCOc1ccc(CNC(=O)CCS(=O)(=O)c2ccc3c(c2)NC(=O)CO3)cc1OC	n	n	n	n	n
CCOC(=O)c1nc(N/N=C/c2ccccc2)sc1Br	13	n	n	n	n
COc1ccc(OC)c(NC(=O)CC2Oc3ccccc3NC2=O)c1 (centres undefined)	14	n	n	n	n
O=C(O)c1ccccc1C(=O)Nc1cc(-c2ccccc2)[nH]n1	n	n	n	n	n
Cc1cc(C)n(-c2nc(NCCN(C)C)c3c4c(sc3n2)COC(C)(C)C4)n1	n	n	n	n	n
CCCCN(CC)CCCNC(=O)c1ccc2c(c1)N(CC)C(=O)c1ccccc1S2(=O)=O	n	n	n	n	n
